Screening data: PubChem BioAssay, National Center for Advancing Translational Sciences (NCATS)
A selection: hits, their analogues and other compounds. The true share with any hit is near 5.2%.
PLK1 PBD inh: PLK1 (human) polo-box domain binding inhibition | P53350 | Plk1 PBD binding of FITC phosphopeptide, fluorescence polarization | Potency, µM, for the others: max response, negative = inhibition, usual class: inhibitors | actives 2.8% (n = 360,000) | AID 720504; also: series mostly up to about 57 µM; nearly all actives have a fitted effect of over 65% in size
VDR inhibitor: vitamin D3 receptor (human) inhibition; P11473; AID 504847; VDR-SRC2-3 peptide fluorescence polarization, 2 h; Potency, µM, inactives show max response, negative = inhibition, actives largely listed as inhibitors; actives 0.93% (n = 400,000)
Target sequence (P11473 whole entry, looked up): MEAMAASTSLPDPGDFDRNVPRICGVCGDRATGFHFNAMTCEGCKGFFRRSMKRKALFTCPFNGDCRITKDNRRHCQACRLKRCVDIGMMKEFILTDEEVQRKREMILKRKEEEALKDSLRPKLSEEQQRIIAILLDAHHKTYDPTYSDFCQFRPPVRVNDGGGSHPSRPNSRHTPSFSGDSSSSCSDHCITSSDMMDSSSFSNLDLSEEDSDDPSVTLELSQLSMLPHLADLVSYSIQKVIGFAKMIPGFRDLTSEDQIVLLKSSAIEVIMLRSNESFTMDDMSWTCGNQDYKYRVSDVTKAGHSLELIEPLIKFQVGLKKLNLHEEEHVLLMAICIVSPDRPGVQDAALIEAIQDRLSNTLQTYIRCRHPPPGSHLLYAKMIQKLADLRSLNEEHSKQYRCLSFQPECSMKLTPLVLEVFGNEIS
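Signal is fluorescence polarization, reporting how far test compounds block the interaction of VDR with the SRC2-3 coregulator peptide after a 2 h room-temperature incubation.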
Sfp PPTase inh: Sfp phosphopantetheinyl transferase inhibition; Q9F4F7; Biochemical Sfp PPTase activity, qHTS; Potency, µM, for inactives: largest response in the series, negative = inhibition, usual class: inhibitors; actives 3.5% (n = 310,000); AID 1490;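 also: the enzyme is Sfp with the accession as filed and its product quenches rhodamine fluorescence; 0% = enzyme reaction without inhibitor and -100% = no enzyme wells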
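Fluorescence-quenching assay: 15 nM Sfp-PPTase preincubated 15 min at room temperature with compound, then 5 uM rhodamine-CoA and 12.5 uM BHQ-2-labelled YbbR peptide added. Fluorescence (ex 525/em 598 nm) read at start and after 30 min; difference gives rate.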
rTrxR1 inhibitor: rat TrxR1 inhibition. recombinant rTrxR1, NADPH fluorescence consumption, selenite substrate. actives 1% (n = 390,000). Potency, µM (titrated, usually from 114 µM), without a hit: top-dose activity change, negative = inhibition, hits mostly inhibitors; also: nearly all actives have a fitted effect of over 65% in size
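Rat TrxR1 (90 nM in the dispensed reagent) was pre-reduced with 400 uM NADPH for 5 min at room temperature, then incubated with compound for 15 min. After 400 uM selenite was added, NADPH fluorescence (Ex 340/Em 450 nm) was followed for 8 min.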
mIDH1 inhibitor: blocks human mutant IDH1 R132H enzyme | IDH1-R132H enzyme, NADPH consumption, diaphorase/resazurin fluorescence | Potency, µM (series often up to 76.6 µM), without a hit: at the highest dose activity change, negative = inhibition, usual class: inhibitors | actives 0.093% (n = 390,000) | AID 602179; also: nearly all actives have a fitted effect of over 65% in size
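IDH1-R132H (0.5 ug/mL dispensed) in pH 7.5 Tris buffer was preincubated 30 min with compound, then given a substrate mix of 0.016 mM NADPH and 2 mM alpha-KG for 80 min at room temperature; remaining NADPH was read by diaphorase/resazurin fluorescence.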
TrxR1 substrate: is turned over as a substrate by rat TrxR1 | O89049 | purified TrxR1 substrate turnover, NADPH consumption readout | Potency, µM (titrated, usually from 114 µM), without a hit: top-dose activity change, negative = substrate turnover | actives 0.01% (n = 390,000); also: nearly all actives have a fitted effect of over 50% in size
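Rat TrxR1, dispensed at 90 nM, was prereduced with 400 uM NADPH (final) for 5 min at ~22 deg C, then incubated with compound 15 min before 400 uM selenite. A first-read NADPH fluorescence drop versus no-compound background flagged substrates.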
* marks the source's active call; other numbers are inactive results; ? = inconclusive; / = not tested or not shown; [ ] = another dose, or the depositor's remark. Calls follow the shape of the dose curve; as a rule, active = well fitted curve in the direction sought with a large enough effect; inconclusive = small, poorly fitted or top-dose-only effect, or another doubt; inactive = no such curve, though single readings can be large; an effect the other way counts as inactive or inconclusive. Unless noted, % is scaled to controls: 0 for no effect and ±100 for the full control effect; potency is read from the fitted curve at half-maximal effect.

SMILES | PLK1 PBD inh | VDR inhibitor | Sfp PPTase inh | rTrxR1 inhibitor | mIDH1 inhibitor | TrxR1 substrate
CCOCCCN1CN(Cc2ccco2)CNC1=S | ? | 3% | 40µM* | -27% | -5% | -8%
C=C(NCc1ccccc1)c1ccccc1O | / | 2% | 5% | / | / | /
O=C(COC(=O)/C=C/c1ccco1)NC1CCCCC1 | -5% | -17% | / | 50µM* | 3% | -12%
COc1cc(C(=O)NC(=S)Nc2ccc([N+](=O)[O-])cc2C)cc(OC)c1OC | -15% | -14% | ? | ? | 4% | -13%
CCOc1ccc(CC(=O)Nc2sc(Cc3ccccc3)cc2C(N)=O)cc1OCC | 17µM* | ? | 28µM* | -6% | 8% | -2%
COc1cccc(C2=CC(c3ccccc3)n3nnnc3N2)c1 (stereo not drawn) | -11% | -5% | 45µM* | -8% | 7% | 9%
OCCCNC(=S)Nc1ccc2nc(-c3ccccn3)c(-c3ccccn3)nc2c1 | -16% | -2% | -13% | ? | 5% | 12%
COCC(=O)N1CCC2(CC1)CN(Cc1ccc(C#N)cc1)C2 | / | -13% | 16% | / | / | /
COc1ccc(-n2c(/C=C/c3cccc4ccccc34)nc3ccccc3c2=O)cc1OC | / | 0% | / | 4%[57.1 µM] | -5% | -2%[57.1 µM]
CCN1CCN(c2ccc([N+](=O)[O-])c(Sc3nc4ccccc4[nH]3)c2)CC1 | -13% | 3% | 0% | -3%[57.1 µM] | 3% | -1%[57.1 µM]
CCCn1nnnc1SCC(=O)Nc1sc(C)c(C)c1C#N | -14% | -4% | 50µM* | 1% | 0% | -3%
CC(C)C[C@H](NC(=O)[C@H](CO)NC(=O)[C@H](C)NC(=O)[C@H](CCCN=C(N)N)NC(=O)[C@H](CCCN=C(N)N)NC(=O)[C@@H](N)CC(C)C)C(=O)NCC(=O)O | / | 7% | 15% | / | / | /
CC(C)CCNC(=O)c1ccc2c(c1)NC(=O)C(CS(=O)(=O)Cc1cccc(Br)c1)N2 (stereo not drawn) | / | 8% | / | -14% | 6% | 1%
Cn1cc(CN(Cc2ccccc2)C[C@@H]2CCC(=O)N2)c(-c2ccccc2F)n1 | -3% | -4% | 21% | 28% | 9% | 16%
Fc1ccc(-c2nnc(NC3=NCCCCC3)o2)cc1 | -5% | 8% | 21% | 6%[57.1 µM] | 6% | -8%[57.1 µM]
CC(C)CNC(=O)N1c2ccccc2Sc2ccccc21 | -3% | 6% | 17% | 25%[11.4 µM] | 2% | 10%[11.4 µM]
COc1cc(CN2CCSCC2)c([N+](=O)[O-])cc1OC | -8% | -16% | ? | 2%[57.1 µM] | 5% | -11%
COc1cc(/C=C2\C(=O)N(c3cccc(C(=O)O)c3)N=C2C)ccc1OCc1ccccc1 | 1.1µM* | / | / | / | -6% | /
CCN1c2ccccc2NC2N=C(OC)C(c3ccccc3)C21 (stereo not drawn) | -14% | ? | 3% | 20µM* | 13% | 3%
CCNc1nc2[nH]c(=O)c3c(c2s1)OC(N)=C(C#N)C3c1ccc(C)cc1 (stereo not drawn) | -6% | -3% | 45µM* | 4%[57.1 µM] | 7% | 7%[57.1 µM]
CCc1nc2c(c(=O)c3ccccc3n2C)c(=O)n1C1CCCCCC1 | -3% | -17% | -30% | -1% | 3% | -5%
COc1ccccc1OCCC(=O)NCc1ccc2c(c1)OCO2 | 30µM* | 1% | 5% | 22% | -6% | 8%
Cc1ccc(CCN2CC(C(=O)NCCCN3CCC(C)CC3)CC2=O)cc1 (stereo not drawn) | 27µM* | ? | 2% | 2%[57.1 µM] | -12% | 9%[57.1 µM]
COC(=O)c1c(N)[nH]c(C(=O)c2ccccc2)c1-c1ccc(Br)cc1 | -7% | / | / | / | / | /
O=C(NCc1ccc(Cl)cc1)C1CCN(S(=O)(=O)Cc2ccccc2)CC1 | / | 15% | / | 1% | -4% | 7%
SMILES | PLK1 PBD inh | VDR inhibitor | Sfp PPTase inh | rTrxR1 inhibitor | mIDH1 inhibitor | TrxR1 substrate
CC(OC(=O)c1cc(O)c2ccccc2c1O)C(=O)Nc1ccc(C(N)=O)cc1 (stereo not drawn) | 6.7µM* | ? | / | 0%[57.1 µM] | 11% | 11%[57.1 µM]
CC1=N/C(=C\c2ccc([N+](=O)[O-])cc2)C(=O)N1c1cc(Cl)ccc1C | -7% | -20% | 56µM* | 20% | 6% | 11%
Cn1c(=O)c(NCCc2ccccc2)c2c3c(cccc31)C(=O)c1ccccc1-2 | 3.8µM* | ? | -3% | -4%[57.1 µM] | 2% | 6%[57.1 µM]
Oc1ccc(/C=N/Nc2ccc(Cl)nn2)cc1O | 0% | -2% | 79µM* | -7% | 4% | -8%
COc1ccc(C(=O)Nc2nnc(C(C)C)s2)cc1OC | / | -11% | / | 79µM* | -8% | 4%
COc1ccc2[nH]cc(CCNc3ccnc(-c4c(C)noc4C)n3)c2c1 | / | -16% | 11% | / | / | /
O=[N+]([O-])c1ccc(Cl)c(C2Nc3cccc4cccc(c34)N2)c1 | -5% | -18% | ? | ? | 12% | 0%
COc1ccc([C@H]2C(C#N)=C([S-])N[C@](C)(O)[C@@H]2[n+]2ccccc2)cc1 | ? | ? | 25µM* | 23% | 3% | -4%
Brc1ccc(C=Nc2ccc(Nc3ccccc3)cc2)s1 | 8% | -18% | 56µM* | -31% | 7% | -11%
Cc1[nH]c(=O)c(C#N)c2c1CCCC2 | -6% | -5% | -2% | 1% | 2% | 16%
O=C(COc1ccccc1C(=O)Nc1ccccc1)Nc1cccc(Cl)c1 | / | / | / | 3% | / | -6%
COc1cc(Nc2ccc(C)cc2)c([N+](=O)[O-])nc1[N+](=O)[O-] | -6% | 22% | 6% | 4.5µM* | 7% | -12%
N#Cc1cccc(NC(=O)N2CC[C@@]3(CCCNC3)C2)c1 | / | -15% | 79µM* | / | / | /
COc1ccc2nc(SCC(=O)Nc3cc(OC)c(OC)cc3C(=O)O)c(C)cc2c1 | 30µM* | -11% | 79µM* | -4%[57.1 µM] | -12% | 5%[57.1 µM]
CCOCCc1nnc(NC(=O)c2cccc(F)c2)s1 | 27µM* | -6% | 11% | 13%[57.1 µM] | 5% | 8%[57.1 µM]
O=Cc1ccc(-c2cccc([N+](=O)[O-])c2)o1 | -2% | -3% | 0% | 9%[57.1 µM] | 7% | 6%[57.1 µM]
Cc1cc(C)n2cc(CSc3nc4cc(Cl)ccc4o3)nc2n1 | -13% | -9% | ? | -11% | 1% | 9%
